These results are taken from PubChem BioAssay (NCI).

Where “and” joins values, the source holds several entries; their conditions need not be identical. Identical values can stand only once. This is part of a sample that, as a whole, favours compounds with a hit. Of some 83,000 tested, about 20% had one in any assay.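 Compound tested at a single concentration for 48 hours in 96-well plates; a percent growth value below 10 was scored as active.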 Calls of active or inactive are those of the source.

The first test has as its system SN12C renal. As to the kind of experiment: NCI-60 one-dose screen, 48 h (100 = growth as untreated, 0 = no growth, -100 = all killed). The following applies: 10 µM. The procedure:
Growth inhibition of the SN12C human tumor cell line is measured as a screen for anti-cancer activity. Cells are grown in 96 well plates and exposed to the test compound for 48 hours. Compounds are tested at a single concentration, which is 10^-5 M for most compounds. The reported endpoint is percent growth (GI% or GIPRCNT), where numbers from 0 - 100% represent growth inhibition, and numbers from -100% - 0 represent cell death. For example, a value of 40 represents 60% growth inhibition. A value of 0 means no net growth occurred over the course of the experiment. A value of -40 indicates 40% of cells at the beginning of the experiment died by the end of the experiment. A value of -100 means all cells are dead at the end of the experiment.
NCI-60 Human Tumor Cell Lines Screen was performed using the standard one-dose NCI protocol, which is described in more detail at https://dtp.cancer.gov/discovery_development/nci-60/default.htm.
Compounds with GIPRCNT values below 10 were considered active. Activity score was based on GIPRCNT using the following formula: […]
Score is 0 for GIPRCNT values of 100 or above, 50 for GIPRCNT values of 0, and 100 for GIPRCNT values of -100.
Consider `O=C(O)CCCc1ccc(N(CCCl)CCCl)cc1`, for which the growth was 82.9% (inactive) and 86.8% (inactive).

The same test, now with this note: 10 µM unless noted.
As for `C[C@]12CC[C@H]3[C@@H](CC=C4c5nc(-c6ccc(Br)cc6)sc5CC[C@@]43C)[C@@H]1CC[C@@H]2O`, the growth is 91.4% (inactive). Turning to `COC12CC3(C)C(C4=CC(=O)OC4)CCC3(O)C3CCC4=CC(=O)CCC4(CO1)C32` (stereo not given), the growth was 105% (inactive). The same measure, in the same setting: the result for `COC12CC3C4=CCOC5CC(=O)N6c7ccccc7C1(CCN2C4)C6C53` (stereo not given) reads 119% (inactive); that for `[N-]=[N+]=CC(=O)CCC(=O)C=[N+]=[N-]`, 107% (inactive). On the same count and under the same terms, the result for `CCC(Br)(CC)C(=O)NC(N)=O` reads 103% (inactive); that for `CCOC(=O)c1ccccc1C(=O)OCC`, 94.6% (inactive); that for `O=C1NC(=O)C(=C/C=C/c2ccccc2)C(=O)N1`, -10.6% (active). Same read-out and setting: the result for `COC(=O)C12C3C4C1C1C2C3C41NC(=O)c1csc([C@@H](C[C@H](C(C)C)N(C)C(=O)[C@@H](NC(=O)[C@H]2CCCCN2C)C2CC2)OC(C)=O)n1` (stereo not given in full) reads 31.1% (inactive).

Regarding `COc1ccc(/C=C(/C)[N+](=O)[O-])cc1OC`, the growth was -1.3% (active) and 25.2% (inactive). Take `Nc1c(Cl)c(Cl)nc(C(=O)O)c1Cl`: the growth is 93.6% (inactive). The same measure, in the same setting: the result for `Cn1cc(C(=O)C[n+]2ccccc2)c2ccccc21` reads 101% (inactive); that for `O=C1CN2CCC1CC2`, 106% (inactive); that for `N[C@@H](CCC(=O)CCl)C(=O)O`, 89% [20 µM] (inactive). Still for that read-out and setting: the result for `C=C[Se]CC(=O)/C=C/c1ccccc1` reads 73.6% (inactive); that for `C[C@@H]1C/C=C\C(=O)O[C@H](/C=C/C#C/C=C/C(C)(C)[C@@H](O)c2cccc(O)c2Br)[C@@H](C)/C=C/[C@H](C)C[C@H](OC(N)=O)C1`, 36.4% (inactive); that for `O=[N+]([O-])c1ccc2scc3c4ccccc4nc-3c2c1`, -36% (active).

Regarding `NC(=O)c1c(Br)c(Br)c(Br)c(Br)c1C(=O)O` (tested in a mixture with another compound), the growth is 87.8% (inactive) and 93.3% (inactive).

For the compound `CCC1(CCSC#N)C(=O)NC(=O)NC1=O`, the growth was 104% (inactive). Same read-out and setting: the figure for `Cc1cc(N)ccc1N` is 95.7% (inactive).

`N#CCN(CC#N)[N+](=O)[O-]`: the growth is 94% (inactive). Still for that read-out and setting: the figure for `CNC(=O)O/N=C(\SC)C(=O)N(C)C` is 104% (inactive); for `C=C1C(=O)OC2CC3(C)OC3C3OC3C3=CC(OC3=O)C12` (stereo not given) it is 100% (inactive) and 97.4% (inactive). On the same count and under the same terms, the result for `CC1(C)S[C@H]2CC[C@H]3OC(=O)[C@@H]1N23` reads 119% (inactive); that for `CC[C@H](C)[C@H](NC(=O)[C@H]1CCCCN1C)C(=O)N(C)[C@H](C[C@@H](OC(C)=O)c1nc(C(=O)N[C@@H](Cc2ccccc2)C[C@H](C)C(=O)O)cs1)C(C)C`, 47.5% (inactive); that for `C[C@]12CCc3sc(Nc4ccc(OC(F)(F)F)cc4)nc3C1=CC[C@@H]1[C@@H]2CC[C@]2(C)C(=O)CC[C@@H]12`, 71.2% (inactive). In the case of `C[N+]1(CC#CC[N+]2(C)CCCC2)CCCC1`, the growth is 102% (inactive).

As to `Nc1cccnc1`, the growth was 102% (inactive). On the same count and under the same terms, the result for `C[C@H](O)CCC(=O)c1ccoc1` reads 96.9% (inactive). On the same count and under the same terms, the figure for `OCCN=Cc1c[nH]c2ccccc12` is 93.3% (inactive); for `CCC(=O)C(CC(C)N1CCCCCC1)(c1ccccc1)c1ccccc1` (stereo not given) it is 97.8% (inactive). Same read-out and setting: the figure for `C[C@]12CCc3sc(Nc4ccc(F)cc4F)nc3C1=CC[C@@H]1[C@@H]2CC[C@]2(C)C(=O)CC[C@@H]12` is 64.1% (inactive); for `O=C(Cc1ccccc1)c1ccccc1` it is 106% (inactive). Take `COC[C@H]1OC(=O)c2coc3c2[C@@]1(C)C1=C(C3=O)[C@@H]2CCC(=O)[C@@]2(C)C[C@H]1OC(C)=O`: the growth was 43.3% (inactive). Same read-out and setting: the result for `CCN1C(=O)CC(=O)N(CC)C1=S` reads 99.3% (inactive); that for `O=[N+]([O-])c1c(Cl)cc(Cl)c([N+](=O)[O-])c1Cl`, 108% (inactive); that for `COc1ccc(C(C#N)C(C)=O)cc1` (stereo not given), 102% (inactive). Same read-out and setting: the figure for `CCOC(=O)P(=O)(OCC)OCC` is 101% (inactive). On the same count and under the same terms, the figure for `CC1=C([Te]c2ccccc2)C(=O)c2ccccc2C1=O` is 5.18% (active).

Staying with this test, now noted: 75 µM.
Consider `O=C(O)CCCc1ccc(N(CCCl)CCCl)cc1`, for which the growth was 41.2% (inactive).
